Screening results deposited in PubChem BioAssay by National Center for Advancing Translational Sciences (NCATS).
Many of the other results were omitted from the sample, so hits are more common in it than they were.
Pf Dd2 inh: inhibitors of Plasmodium falciparum Dd2 growth. P. falciparum Dd2 growth, SYBR Green, 72 h. Potency, µM (top dose mostly 28.9 µM), for the others: at the highest dose activity, negative = inhibition, most hits filed as inhibitors. hit rate 4.3% among 120,000; active means well fitted inhibition curve with a large enough effect;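 further: plate controls were DMSO vehicle for no effect and reference drug for full effect; nearly all actives have a fitted effect of over 65% in size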
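Readout: SYBR Green fluorescence, 485 nm excitation, 535 nm emission, after ~16 h lysis at 37C. Before that, Dd2-infected red cells (2.5% hematocrit) grew 72 h with compound, 29 uM top final concentration.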
* hit, by the source's call; [ ] = dose if it differs, or a comment. Potency means the concentration at half of the fitted maximal effect.

Screening O=C(c1ccc(F)c(F)c1)N1CC(c2nnc(-c3ccncc3)o2)C2(CCOCC2)C1 (stereo not given) returned Pf Dd2 inh 8%.
For CN1C[C@@H](NC(=O)c2cccnc2)C[C@H]1c1nc(-c2cccnc2)no1 the results were Pf Dd2 inh 2%[44.1 µM].
Screening CCc1ccc(NC(=O)Cn2ccn3nc4c(c3c2=O)CCCCC4)cc1 returned Pf Dd2 inh inactive.
Screening O=C(c1cccc(Cl)c1)N1CCN(C2CCN(CCc3ccccc3)C2=O)CC1 (stereo not given) returned Pf Dd2 inh inactive.
Screening CCCC(=O)N1Cc2ccccc2CC2(CCCN(CCC)C2)C1 (stereo not given) returned Pf Dd2 inh 8.9µM*.
Screening COCc1nc2nc(-c3ccccc3)c(-c3ccccc3OC)cc2n1C returned Pf Dd2 inh -6%[44.1 µM].
`Cc1ccc(OCc2nc(C3CN(C(=O)c4cc5ccccc5[nH]4)C3)no2)cc1` gave Pf Dd2 inh -2%.
`Cc1ccccc1CC(=O)Nc1ccc2ncnc(N3CCCCC3)c2c1` gave Pf Dd2 inh inactive.
For COc1ccc(-c2ccc3c(c2)C(=O)N2CC[C@H](NC(=O)c4cccs4)[C@H]2C(=O)N3)cc1 the results were Pf Dd2 inh -1%.
Screening CCN(CCO)C(=O)CC1C(=O)NCCN1Cc1cccnc1 (stereo not given) returned Pf Dd2 inh -1%.
Screening O=C1NC2(Cc3ccccc31)CN(CC1CCNC1)C2 (stereo not given) returned Pf Dd2 inh 18%[44.1 µM].
CC(C)(O)c1cn(C2CCN(C(=O)c3ccccc3F)CC2)nn1 was read as Pf Dd2 inh 3%.
Screening CCc1ccccc1S(=O)(=O)N1CCC(n2cnnc2C)CC1 returned Pf Dd2 inh -27%.
Screening CC(C)c1nc2c(c(-c3ccc(O)cc3)n1)CN(C(=O)C1CCCC1)CC2 returned Pf Dd2 inh inactive.
For CCC1(C(=O)NCc2cccc(C(F)(F)F)c2)CCCCC(=O)N1 (stereo not given) the results were Pf Dd2 inh 2%.
Screening COCCCNC(=O)c1ccc(Cn2c(SCc3ccc(F)cc3)nc3cccnc32)cc1 returned Pf Dd2 inh -22%.
`O=C(N[C@@H]1COCC[C@@H]1Oc1ccc(F)cc1)c1cnc(C2CC2)nc1` gave Pf Dd2 inh -7%.
`CCCCN(C)CCCNC(=O)Cn1ncc2c3ccccc3n(Cc3ccccc3F)c2c1=O` gave Pf Dd2 inh 5.6µM*.
For CN(Cc1cccc(C(F)(F)F)c1)C(=O)Cc1ccc(F)cc1 the results were Pf Dd2 inh inactive.
For CCc1ccc(NC(=O)C2CCCN(c3nnc(C)c4c(C)n(-c5ccccc5)nc34)C2)cc1 (stereo not given) the results were Pf Dd2 inh 16%.
Screening COc1ccc(-c2cc(-c3cnc4[nH]ccc4c3)cn3cncc23)cc1 returned Pf Dd2 inh 6.3µM*.
`CN(C)CC(=O)N1Cc2ccccc2CC2(CCCN(CCc3ccccc3)C2)C1` (stereo not given) gave Pf Dd2 inh 5µM*.
Screening C[C@H]1[C@@H]2[C@H]3OC(=O)[C@@H](C)[C@@H]3CC[C@@]2(C)CC[C@@H]1NC(=O)CC(C)(C)C returned Pf Dd2 inh 1.3µM*.
Screening COc1cccc(CC(=O)Nc2ccc3c(N4CCCCC4)ncnc3c2)c1 returned Pf Dd2 inh 11µM*.
Screening C[C@@H](NCc1ccccc1)c1onc(-c2ccc(F)cc2)c1C(=O)O returned Pf Dd2 inh 10%[44.1 µM].
`CCOCCNc1ncnc2c1CN(C1CCC1)C(=O)CN2C` gave Pf Dd2 inh inactive.
For Cc1nc(CN2Cc3nc(-c4cccc(C(F)(F)F)c4)ccc3OCC2=O)cs1 the results were Pf Dd2 inh inactive.
Screening CCCN(C(=O)c1cc2c(=O)oc3ccccc3c2s1)c1cccc(Cl)c1 returned Pf Dd2 inh 11%.
`O=C1CCN(Cc2ccccc2)CCOCCN1` gave Pf Dd2 inh 0%.
For CCOc1ccccc1C(=O)Nc1cccc(-c2nnc3n2CCCC3)c1 the results were Pf Dd2 inh 5µM*.
COc1ccc(C)cc1NC(=O)N1C[C@@H](F)C[C@H]1C(=O)N1CCCCC1 was read as Pf Dd2 inh 8%.
COc1cccc(NC(=O)CCC2CCN(C(=O)c3ccccc3)CC2)c1 was read as Pf Dd2 inh -25%.
For CN(C)C(=O)N1CCN(c2cccc(C=O)c2)C(=O)C1 the results were Pf Dd2 inh 46%[44.1 µM].
